Experimental data published in PubChem BioAssay AID720490 (Broad Institute, 2013).
Measured potencies and affinities stand elsewhere. Activity calls are given as the source filed them.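 Rule for the calls: active = compound whose fitted half-maximal concentration for signal loss stays within twice its top tested dose in every run; inconclusive = runs not all active and not all inactive; inactive = every run inactive.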

Assay: Shn3 3'UTR reporter signal decrease – cell-based, Clone20 osteoblasts, firefly luciferase, cherry-pick, set 2, Schnurri-3 inhibitor project, dose response (AID 720490)
Conditions: Clone20 osteoblast Shn3 3'UTR firefly luciferase, 24 h; series mostly up to 35 µM

outcome, inactive:
CCN(CC)Cc1c(O)ccc2c1O/C(=C\C=C\c1ccccc1)C2=O
CCOC(=O)Cn1c(S(=O)(=O)Cc2ccccc2Cl)nc(-c2ccccc2)c1-c1ccccc1
O=C1S/C(=C\c2ccc(N3CCOCC3)o2)C(=O)N1Cc1c(F)cccc1Cl
CCOC(=O)c1cn(CC(=O)Nc2cccc(Cl)c2C)nn1
